# Reference: PubChem BioAssay (EPA / NIEHS)
# Inconclusive results are not listed. The source made the active and inactive calls. Rule for the calls, unless noted: active = hit-call score of the fitted dose curve at least 0.9, where 1 is the maximum; inactive = score below 0.9.
# Tests used:
# [1] = CCTE_Mundy_HCI_Cortical_Synap_Neur_Matur_NeuriteLength: CCTE's Synaptogenesis and Neurite Maturation Assay in rat cortical cells for Neurite Length, Mundy Lab (AID 2284214)
# Summary of the method: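 Rat cortical neurons, AraC at DIV 5; compound + media change DIV 7, end DIV 12 (288.33 h). Fix, MAP2/synaptophysin/Hoechst immunostain, automated HCI of neurite length vs DMSO.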
# [2] = CCTE_Mundy_HCI_Cortical_Synap_Neur_Matur_NeuriteSpotCountPerNeuron: CCTE's Synaptogenesis and Neurite Maturation Assay in rat cortical cells for Neurite Spot Count per Neuron Count, Mundy Lab (AID 2284215)
# Summary of the method: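 Rat primary cortical cells received AraC at DIV 5, then chemicals with a media change at DIV 7, and were fixed at DIV 12. Synaptophysin puncta on MAP2-stained neurites per neuron were counted by high-content imaging, fitted relative to DMSO.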
# [3] = CCTE_Mundy_HCI_Cortical_Synap_Neur_Matur_SynapseCount: CCTE's Synaptogenesis and Neurite Maturation Assay in rat cortical cells for Synapse Count, Mundy Lab (AID 2284218)
# Summary of the method: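 Primary rat cortical culture; AraC DIV 5 to arrest glia; compound + media change DIV 7; terminated DIV 12. PFA/Hoechst fix, anti-MAP2 + anti-synaptophysin immunostain; HCI synapse count/neuron; DMSO = baseline.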
# [4] = CCTE_Mundy_HCI_Cortical_Synap_Neur_Matur_NeuriteCount: CCTE's Synaptogenesis and Neurite Maturation Assay in rat cortical cells for Neurite Count, Mundy Lab (AID 2284222);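 note: exposure from day 7 to day 12 in vitro with readout at day 12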
# Summary of the method: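 Rat primary cortical cells; AraC added at DIV 5, chemicals dosed with media change at DIV 7 through DIV 12. MAP2/synaptophysin/Hoechst immunostaining, high-content imaging of neurite number; fitted relative to DMSO.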
# [5] = CCTE_Mundy_HCI_Cortical_Synap_Neur_Matur_CellBodySpotCount: CCTE's Synaptogenesis and Neurite Maturation Assay in rat cortical cells for Cell Body Spot Count, Mundy Lab (AID 2284223)
# Summary of the method: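 Rat primary cortical cultures received AraC at DIV 5 to arrest glia, were dosed with chemical at DIV 7 with media change, and were fixed at DIV 12 (288.33 h). Synaptophysin puncta on MAP2-positive cell bodies per neuron were counted by high-content imaging versus DMSO.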
# [6] = CCTE_Mundy_HCI_hNP1_Pro_ResponderAvgInten: CCTE's Proliferation Assay in human neuroprogenitor cells, Mundy Lab (AID 2284224; active = hit-call score of the fitted dose curve at least 0.9, where 1 is the maximum;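 note: human neural progenitor cells hNP1 derived from WA09 embryonic stem cells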)
# Summary of the method: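 Human neuroprogenitors (hNP1, WA09 lineage) receive test chemical after 40 to 44 hours of attachment. A four-hour BrdU pulse begins twenty hours later, followed by fixation and high content imaging; signal is referenced to DMSO controls.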
# [7] = UKN2_HCS_IMR90_cell_viability: Viability Assessment in the University of Konstanz (UKN) Leist Lab Neural Crest Cell Migration Assay in human induced IMR90 Pluripotent Stem Cells (UKN2) (AID 2284233);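 note: viability of neural crest cells differentiated from IMR90 iPSC measured by calcein-AM fluorescence imaging; cells exposed to compound for 24 h after a 24 h migration phase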
# Summary of the method: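 iPSC-derived (IMR90) neural crest cells seeded around silicone stoppers on PLO/laminin/fibronectin; after 24 h migration in N2-S with EGF/FGF, chemical added for 24 h. Calcein-AM/Hoechst stained 30 min, high-content imaged; bidirectional fit versus DMSO.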
# [8] = CCTE_Mundy_HCI_Cortical_NOG_NeuronCount: CCTE's Neurite Outgrowth Assay in rat cortical cells for Neuron Count, Mundy Lab (AID 2284236; active = hit-call score of the fitted dose curve at least 0.9, where 1 is the maximum;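 note: neurons counted by imaging betaIII-tubulin and Hoechst stained cortical cells; cells exposed to compound for about 48 hours before fixation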)
# Summary of the method: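 Read-out: neuron number by high-content imaging of betaIII-tubulin (Alexa Fluor-488) and Hoechst-labelled rat primary cortical cells.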
# [9] = CCTE_Mundy_HCI_Cortical_NOG_BPCount: CCTE's Neurite Outgrowth Assay in rat cortical cells for Branch Point Count, Mundy Lab (AID 2284237)
# Summary of the method: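 Measured 50.33 h after dosing, this morphology endpoint uses rat primary cortical cultures labelled for betaIII-tubulin. Branch points are quantified by high-content imaging, with DMSO as negative control and baseline.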
# [10] = CCTE_Mundy_HCI_hNP1_Casp3_7: CCTE's Caspase-Glo 3/7 Assay in human neuroprogenitor cells for Apoptosis, Mundy Lab (AID 2284240)
# Summary of the method: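 Neuroepithelial-lineage stem cells from WA09 embryonic cells were treated with chemicals after 40–44 h of culture. Twenty-four hours later, caspase-3/7 activation was detected luminescently after a 30 min room-temperature reagent step, with DMSO as baseline.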
# [11] = IUF_NPC2c_oligodendrocyte_migration_120hr: Leibniz Research Institute for Environmental Medicine (IUF) 120-hour Neural Progenitor Cell Migration Assay for Oligodendrocyte Migration (NPC2c) (AID 2284297);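 note: O4-positive oligodendrocyte migration distance divided by radial glia migration distance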
# Summary of the method: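 Human fetal cortex-derived neural progenitor spheres (0.3 mm) were plated on poly-D-lysine/laminin in N2 differentiation medium and exposed to 7 concentrations for 120 h, with half-medium renewal at day 3. Oligodendrocyte migration distance was normalized to radial glia migration, relative to DMSO.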
# [12] = IUF_NPC2a_radial_glia_migration_120hr: Leibniz Research Institute for Environmental Medicine (IUF) 120-hour Neural Progenitor Cell Migration Assay for Radial Glia Migration (NPC2a) (AID 2284298)
# Summary of the method: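 Single 0.3 mm primary human fetal-cortex (GW 16-19) NPC spheres were plated on poly-D-lysine/laminin in N2 differentiation medium and exposed from day 0 for 120 h, half-medium refreshed day 3. Migration distance came from Hoechst nuclei-density imaging, relative to DMSO.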
# [13] = IUF_NPC2a_radial_glia_migration_72hr: Leibniz Research Institute for Environmental Medicine (IUF) 72-hour Neural Progenitor Cell Migration Assay for Radial Glia Migration (NPC2a) (AID 2284299)
# Summary of the method: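 Primary hNPC spheres, fetal brain GW 16-19, on PDL/laminin; DMEM/F12 3:1 + 1% N2. Compound dosed day 0, 7 conc. + SC, half-medium refresh day 3. 72 h brightfield, migration distance core-to-front (um), 4 directions averaged.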
# [14] = IUF_NPC2b_neuronal_migration_120hr: Leibniz Research Institute for Environmental Medicine (IUF) 120-hour Neural Progenitor Cell Migration Assay for Neuron Migration (NPC2b) (AID 2284300)
# Summary of the method: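 Primary human fetal cortex neural progenitor spheres (0.3 mm) plated on poly-D-lysine/laminin in N2 differentiation medium, exposed 120 h with half-medium refresh at day 3. TUBB3-stained neuron distance from sphere core, normalized to radial glia migration, versus DMSO.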
# [15] = IUF_NPC3_neuronal_differentiation_120hr: Leibniz Research Institute for Environmental Medicine (IUF) 120-hour Neuronal Differentiation Assay (NPC3) (AID 2284301)
# Summary of the method: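 Primary human fetal neural progenitor spheres (GW 16-19, 0.3 mm) plated on poly-D-lysine/laminin in N2 medium, exposed from day 0 for 120 h with half-medium refresh at day 3. TUBB3+ cells as percent of Hoechst nuclei in migration area; DMSO baseline.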
# [16] = IUF_NPC4_neurite_length_120hr: Leibniz Research Institute for Environmental Medicine (IUF) 120-hour Neuronal Morphology Assay for Neurite Length (NPC4) (AID 2284302)
# Summary of the method: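 Human fetal cortex (GW 16-19) neural progenitor spheres, 0.3 mm, were plated on poly-D-lysine/laminin in N2 differentiation medium and exposed from day 0 for 120 h, half-feeding at day 3. Mean TUBB3+ neurite length (µm) came from skeletonized images, relative to DMSO.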
# [17] = IUF_NPC5_oligodendrocyte_differentiation_120hr: Leibniz Research Institute for Environmental Medicine (IUF) 120-hour Oligodendrocyte Differentiation Assay (NPC5) (AID 2284304; active = hit-call score of the fitted dose curve at least 0.9, where 1 is the maximum;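 note: primary human fetal neural progenitor spheres plated to migrate and differentiate; share of O4-positive cells among Hoechst nuclei found by CNN image analysis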)
# Summary of the method: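 Primary human fetal (GW 16-19) neural progenitor spheres (0.3 mm) plated on poly-D-lysine/laminin in N2 differentiation medium, exposed from day 0 for 120 h with half-medium refresh at day 3; O4-positive cells as percent of Hoechst nuclei, CNN-identified, versus DMSO.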
# [18] = IUF_NPC4_neurite_area_120hr: Leibniz Research Institute for Environmental Medicine (IUF) 120-hour Neuronal Morphology Assay for Neurite Area (NPC4) (AID 2284305; active = hit-call score of the fitted dose curve at least 0.9, where 1 is the maximum)
# Summary of the method: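 Human fetal cortex-derived neural progenitor spheres (0.3 mm, GW 16-19) plated on poly-D-lysine/laminin in N2 differentiation medium and exposed from day 0 for 120 h across 7 concentrations plus solvent control. Neurite area is mean pixel area per TUBB3-positive neuron via skeletonization, analysed relative to DMSO.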
# [19] = IUF_NPC2-5_cytotoxicity_72hr: Cytotoxicity Assessment at 72 hours in the Leibniz Research Institute for Environmental Medicine (IUF) Neural Progenitor Cell Migration and Differentiation Assay for Cytotoxicity (NPC2-5) (AID 2284306; active = hit-call score of the fitted dose curve at least 0.9, where 1 is the maximum;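 note: LDH release into supernatant measured by resorufin fluorescence marking membrane damage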)
# Summary of the method: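 Human fetal (GW 16-19) neural progenitor spheres, 0.3 mm, plated on poly-D-lysine/laminin in N2 differentiation medium and exposed from day 0 to 7 concentrations plus solvent control (DMSO ≤0.1%). LDH-dependent resazurin-to-resorufin fluorescence in supernatant at 72 h.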
# [20] = IUF_NPC2-5_cytotoxicity_120hr: Cytotoxicity Assessment at 120 hours in the Leibniz Research Institute for Environmental Medicine (IUF) Neural Progenitor Cell Migration and Differentiation Assay (NPC2-5) (AID 2284307; active = hit-call score of the fitted dose curve at least 0.9, where 1 is the maximum)
# Summary of the method: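 Human fetal neural progenitor spheres (0.3 mm, GW 16-19 cortex) were plated on poly-D-lysine/laminin in N2 differentiation medium and exposed for 120 h, with half-medium refresh at day 3. LDH release into supernatant was read by resorufin fluorescence.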
# [21] = IUF_NPC2-5_cell_number_120hr: Cell Number Assessment at 120 hours in the Leibniz Research Institute for Environmental Medicine (IUF) Neural Progenitor Cell Migration and Differentiation Assay (NPC2-5) (AID 2284308);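 note: count of Hoechst-stained nuclei in migration zone around plated human neural progenitor spheres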
# Summary of the method: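 Primary human fetal neural progenitor spheres (GW 16-19, 0.3 mm) plated on poly-D-lysine/laminin in N2 differentiation medium, exposed from day 0 for 120 h with half-medium refresh at day 3; Hoechst-positive nuclei counted in migration area versus DMSO control.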
# [22] = IUF_NPC2-5_viability_120hr: Viability Assessment at 120 hours in the Leibniz Research Institute for Environmental Medicine (IUF) Neural Progenitor Cell Migration and Differentiation Assay (NPC2-5) (AID 2284312)
# Summary of the method: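 Human fetal (GW 16-19) neural progenitor spheres of 0.3 mm were plated on poly-D-lysine/laminin in N2 differentiation medium and exposed from day 0 for 120 h, with half-medium refresh at day 3. Viability was read as alamar blue resazurin-to-resorufin fluorescence against DMSO.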
# [23] = CCTE_Mundy_HCI_iCellGluta_NOG_NeuriteLength: CCTE's Neurite Outgrowth Assay in iCellGluta cells for Neurite Length, Mundy Lab (AID 2284318; active = hit-call score of the fitted dose curve at least 0.9, where 1 is the maximum)
# Summary of the method: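 Automated high-content imaging of betaIII-tubulin (Alexa Fluor-488) and Hoechst-stained cells gave neurite length, normalized to the DMSO baseline.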
# [24] = IUF_NPC1_cytotoxicity_72hr: Cytotoxicity Assessment at 72 hours in the Leibniz Research Institute for Environmental Medicine (IUF) Neural Progenitor Cell Proliferation Assay (NPC1) (AID 2284332; active = hit-call score of the fitted dose curve at least 0.9, where 1 is the maximum;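 note: rising LDH signal means more cytotoxicity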)
# Summary of the method: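 Spheres of primary human neural progenitors are plated one per well on day 0 in growth-factor medium and dosed at once. After three days at 37C, supernatant LDH is measured fluorimetrically via resazurin reduction.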
# [25] = CCTE_Mundy_HCI_iCellGluta_NOG_NeuronCount: CCTE's Neurite Outgrowth Assay in iCellGluta cells for Neuron Count, Mundy Lab (AID 2284340; active = hit-call score of the fitted dose curve at least 0.9, where 1 is the maximum;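 note: cells fixed about 48 h after compound addition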)
# Summary of the method: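 Neuron count read by automated high-content imaging of Hoechst 33342 and betaIII-tubulin/Alexa Fluor-488 labelling in human iPSC glutamatergic neurons. Activity fitted relative to DMSO.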
# [26] = CCTE_Mundy_HCI_iCellGluta_NOG_NeuriteCount: CCTE's Neurite Outgrowth Assay in iCellGluta cells for Neurite Count, Mundy Lab (AID 2284342; active = hit-call score of the fitted dose curve at least 0.9, where 1 is the maximum;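 note: chemical exposure about 48 hours starting 2 hours after plating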)
structure (smiles),measurement,setting,value
COP(=O)(OC)SCN1C(=O)c2ccccc2C1=O,outcome,[1],inactive
same,outcome,[2],inactive
same,outcome,[3],inactive
same,outcome,[4],inactive
same,outcome,[5],inactive
same,outcome,[6],inactive
same,outcome,[7],inactive
same,outcome,[8],inactive
same,outcome,[9],inactive
same,outcome,[10],inactive
same,outcome,[11],inactive
same,outcome,[12],inactive
same,outcome,[13],inactive
same,outcome,[14],inactive
same,outcome,[15],inactive
same,outcome,[16],inactive
same,outcome,[17],inactive
same,outcome,[18],inactive
same,outcome,[19],inactive
same,outcome,[20],inactive
same,outcome,[21],inactive
same,outcome,[22],inactive
same,AC50,[23],50.5 µM (active)
same,outcome,[24],inactive
same,outcome,[25],inactive
same,outcome,[26],inactive
